# Test results published in PubChem BioAssay AID1422 (Emory University Molecular Libraries Screening Center, 2008).
# Several values for one entry are separate records, joined by “and”; a condition that tells them apart may be missing. Equal values may be shown once. The campaign covered roughly 260,000 compounds. About 1,300 (0.5%) were called active.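 The calls were made as follows: active = percent inhibition above 40 after rounding to a whole number; inactive = the rest.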 Many of the other results were omitted from the sample, so actives are more common in it than they were. Where a structure was tested more than once in an assay, its records may differ in their call.
# Molecular target: Prostaglandin E2 receptor EP2 subtype (Homo sapiens) (UniProt P43116)
# Sequence (P43116 whole entry, looked up): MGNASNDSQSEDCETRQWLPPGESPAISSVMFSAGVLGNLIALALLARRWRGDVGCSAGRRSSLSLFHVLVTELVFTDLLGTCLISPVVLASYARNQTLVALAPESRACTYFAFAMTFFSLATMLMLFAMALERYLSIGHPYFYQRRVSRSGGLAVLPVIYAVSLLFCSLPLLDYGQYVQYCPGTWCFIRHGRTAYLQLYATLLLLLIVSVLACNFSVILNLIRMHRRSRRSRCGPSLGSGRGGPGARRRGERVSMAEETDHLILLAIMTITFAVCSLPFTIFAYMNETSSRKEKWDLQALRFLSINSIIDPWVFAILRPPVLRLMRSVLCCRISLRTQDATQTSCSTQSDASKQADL
# Test: human EP2 receptor antagonists, primary screen, TR-FRET cAMP, C6 glioma cells (AID 1422);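 also: rat C6 glioma host cells with rolipram phosphodiesterase inhibitor present; the protocol text gives 20 µM as final concentration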
# Details: C6 glioma cells expressing human EP2, cAMP TR-FRET; at 25 µM; stronger effect = higher value; cells stimulated with saturating PGE2
row,Structure (SMILES),inhibition
1,COc1ccc(C2=NNC(c3cccnc3)=Nc3ccc(Br)cc32)cc1OC,6.87% (inactive)
2,Clc1ccc(Nc2nc3nonc3n3nnnc23)cc1,91.1% (active)
3,COC(=O)c1ccccc1NC(=O)CSc1nnnn1C,9.91% (inactive) and 10.9% (inactive)
4,Cc1cccc(C(=O)O)c1C[C@@H]1NCC[C@@H]2c3ccccc3N[C@@H]12,46% (active)
5,Cc1c(NC(=O)c2cc(-c3ccc(Cl)s3)nc3ccccc23)c(=O)n(-c2ccccc2)n1C,13.1% (inactive)
6,COc1ccc(C2(NC(=O)c3ccc(N4CCCCS4(=O)=O)cc3)CCCC2)cc1,6.96% (inactive)
7,Cc1sc(NC(=O)Cn2c(=O)sc3ccccc32)c(C#N)c1C,7.54% (inactive)
8,OC[C@@H]1O[C@H](n2cnc3c(SCc4ccccc4)ncnc32)[C@H](O)[C@H]1O,48.2% (active)
9,O=c1[nH]c2cc3c(cc2cc1CN(Cc1cccnc1)S(=O)(=O)c1ccc(Cl)cc1)OCCO3,19.4% (inactive)
10,Cc1ccc(NC=C2C(=O)OC(C)(C)OC2=O)cc1Cl,10% (inactive)
11,Cc1cccc(N(CC(=O)NC2CCCC2)C(=O)c2snc(C(=O)NC3CCCCC3)c2N)c1C,13.6% (inactive)
12,CC(C)(C)NCC[C@@H](O)c1cc(C(F)(F)F)nc2c(C(F)(F)F)cccc12,48.9% (active)
13,COC(=O)c1ccccc1NC(=O)CSc1nnc2c(C)cc3cc4c(cc3n12)OCCO4,7.88% (inactive)
14,CCCc1[nH]nc2c1C(c1c(C)nn(-c3ccccc3)c1Cl)C(C#N)=C(N)O2 (stereo unspecified),25.4% (inactive)
15,CCOc1ccccc1NC(=O)CSc1nnnn1-c1ccc(F)cc1,10.9% (inactive)
16,CCn1cc(C(=O)N2CCC(n3c(C)nc4sc(C)c(C)c4c3=O)CC2)cn1,-0.97% (inactive)
17,COc1ccc2[nH]c(=S)cc(C)c2c1,7.37% (inactive)
18,Cc1nc(NC(=O)c2sc3nc4c(C)cccc4cc3c2N)sc1C,19.7% (inactive)
19,CCOc1ccc(-n2nnnc2SCC(=O)Nc2ccc(C)c(NC(=O)CC)c2)cc1,10.6% (inactive)
20,c1ccc2sc(NN=C3CCCC3)nc2c1,1.63% (inactive)
21,Cc1sc2nc(C(C)C)nc(SCC(=O)NCc3ccccc3)c2c1C,4.54% (inactive)
22,CCCN1/C(=C/c2ccc3ccccc3[n+]2CC)Sc2cc(NC(C)=O)ccc21,13.2% (inactive)
23,Cc1nnc2sc(-c3ccc(NC(=O)c4ccc(Br)o4)cc3)nn12,15% (inactive)

row,Structure (SMILES),inhibition
1,C=CS(=O)c1sc(Cl)c(N2CCOCC2)c1[N+](=O)[O-] (stereo unspecified),116% (active)
2,CCOc1ccc2nc(SCC(=O)Nc3ccc(OC)cc3)sc2c1,6.3% (inactive)
3,COc1ccc(-c2cc(C(F)(F)F)nc(SCC(=O)N3CCCCC3C)n2)cc1 (stereo unspecified),52.4% (active)
4,COc1cc(C2C(C(=O)c3ccc(C)o3)=C(O)C(=O)N2Cc2cccnc2)ccc1O (stereo unspecified),-0.43% (inactive)
5,COC(=O)c1c(NC(=O)Cc2cccs2)sc(C(=O)Nc2cccc(Cl)c2)c1C,8.6% (inactive)
6,COc1ccc2[nH]c3ccc(OC)cc3c2c1,6.17% (inactive)
7,OC(CN1CCC(O)(c2cccc(C(F)(F)F)c2)CC1)c1ccccc1 (stereo unspecified),5.58% (inactive)
8,Cc1ccc(-c2nc(C)sc2CC(=O)O)cc1,8.08% (inactive)
9,CCCC(c1nnnn1C1CCCCC1)N1CCN(c2ccccc2)CC1 (stereo unspecified),5.51% (inactive)
10,O=C(O)Cc1sc(-c2ccccc2)nc1-c1cccs1,43% (active)
11,Cc1cc2ccccc2n1CCNC(=O)COc1ccc2ccccc2c1,73.2% (active)
12,CCN1CCN(CCNC(=O)c2ccc(/C=C3/Sc4ccccc4N(Cc4cccc(C)c4)C3=O)cc2)CC1,15.1% (inactive)
13,CCCC(NC(=O)c1csc(C(C)=O)c1)c1ccc2c(c1)OCCO2 (stereo unspecified),9.91% (inactive)
14,CC(C)(C)NC(=O)Cn1nnc(-c2ccc(N)cc2)n1,7.5% (inactive)
15,CC(Nc1nc(N2CCN(CCO)CC2)nc2ccccc12)c1ccccc1 (stereo unspecified),7.4% (inactive)
16,O=C(/C=C/c1ccc(Cl)c([N+](=O)[O-])c1)c1ccc(O)cc1,2.09% (inactive)
17,O=C1c2cccc3cccc(c23)C(=O)N1c1ccc(N2C(=O)c3cccc4cccc(c34)C2=O)cc1,9.96% (inactive)
18,CCc1c(-c2ccccc2)nc(N)c(C#N)c1-c1cccs1,5.93% (inactive)
19,Cc1ccc2c(c1)C1CN(C)CCC1N2C(=S)Nc1ccc(OC(F)F)cc1 (stereo unspecified),112% (active)
20,COc1ccc(C2(O)CCN(CCN3CCCCC3)CC2)c(OC)c1,12.5% (inactive)
21,O=[N+]([O-])c1cc(Br)c(O)c(/C=N/Nc2nc3ccccc3s2)c1,77% (active)
22,COc1ccc(NS(=O)(=O)c2ccc(NC(=O)C(C)(C(F)(F)F)C(F)(F)F)cc2)nn1,14.1% (inactive)
23,CCc1cc2cc3c(cc2nc1SCC(=O)Nc1ccccc1Br)OCCO3,8.66% (inactive)

row,Structure (SMILES),inhibition
1,COc1cc(OC)cc(-n2nnnc2SCC(=O)N2CCN(C)CC2)c1,10.8% (inactive)
2,COc1ccc2cc(CN(C(=O)Nc3ccc(F)cc3)C3CCCC3)c(=O)[nH]c2c1,8.38% (inactive)
3,CCOc1cc(-c2c(C#N)c(N)nc(-c3ccccc3)c2CC)ccc1O,42.1% (active)
4,Cc1ccc2c(c1)C1CN(C)CCC1N2C(=S)Nc1ccc(Cl)cc1Cl (stereo unspecified),15.3% (inactive)
5,CCOc1ccc2[nH]c(=O)c(CN(Cc3ccc4c(c3)OCO4)C(=O)Nc3ccc(C)cc3)cc2c1,10.3% (inactive)
6,Cc1ccc(N2CCCC2=O)cc1S(=O)(=O)NC1CCCNC1=O (stereo unspecified),5.07% (inactive)
7,CS(=O)(=O)c1ccc(Cl)c(NC(=O)Nc2ccccc2)c1,6.72% (inactive)
8,Cc1nc(NC(=O)CSc2nnc3c(C)cc4cc5c(cc4n23)OCCO5)sc1C,40.1% (active)
9,Cc1ccc2c(c1)C1CN(C)CCC1N2C(=O)c1ccccc1NS(=O)(=O)c1ccc(F)cc1C (stereo unspecified),8.83% (inactive)
10,COc1ccc2[nH]c(=O)c(CN(Cc3cccnc3)S(=O)(=O)c3ccccc3F)cc2c1,45.8% (active)
11,O=C(Nc1cccnc1)c1ccc(Cl)c([N+](=O)[O-])c1,3.46% (inactive)
12,COc1cccc(/C=N/Nc2cc(C)nc(-c3ccccc3O)n2)c1O,39.9% (active)
13,C(=N/N1CCN(c2ccccc2)CC1)/c1cccs1,6.51% (inactive)
14,O=[N+]([O-])c1cc([N+](=O)[O-])c2cccnc2c1O,7.12% (inactive)
15,C/C(Cl)=C\CSc1nc(N2CCOCC2)c2c(c1C#N)CC(C)(C)OC2,9.2% (inactive)
16,NC(N)=N/N=C/c1ccc(Cl)c([N+](=O)[O-])c1,5.88% (inactive)
17,CCN1/C(=C/C(=S)Nc2ccccc2)Sc2ccccc21,11.8% (inactive)
18,O=C(O)c1nn(-c2ccc(Cl)cc2)c2c1C(=O)c1ccccc1C2=O,42.4% (active)
19,Cc1ccc(C)c(N2C(=O)c3cccc4c(N(C)C)ccc(c34)C2=O)c1,8.88% (inactive)
20,Cc1c(O)c(Br)c(C)c(O)c1Br (tested in a mixture with another compound),105% (active)
21,CCc1cccc2cc3c(N)c(C(=O)Nc4cc(OC)ccc4OC)sc3nc12,5.34% (inactive)
22,COc1ccc2c(c1)N(C)/C(=c1\s/c(=C3\SC(=S)N(C)C3=O)n(C)c1=O)S2,17.4% (inactive)
23,CCN1CCN(C(=O)c2sc3ccccc3c2Cl)CC1,9.4% (inactive)

row,Structure (SMILES),inhibition
1,COc1ccc(CNC(=O)C2C3CCC4(CN(CCc5ccccc5)C(=O)C24)O3)cc1 (stereo unspecified),8.25% (inactive)
2,COc1ccc(C(c2nnnn2CC2CCCO2)N2CCN(C3CCCCC3)CC2)cc1 (stereo unspecified),1.12% (inactive)
3,Cc1cccc2c(C(=O)Nc3cccc(C(=O)N4CCCCC4)c3)cc(=O)[nH]c12,4.42% (inactive)
4,CN(C)c1ccc(C=C2C(=O)OC3(CCCC3)OC2=O)cc1,41.7% (active) and 7.71% (inactive)
5,CC(C)C(NC(=O)OCc1ccccc1)C(=O)OCC(=O)N1C(C)CCCC1C (stereo unspecified),12.2% (inactive)
6,C=COCCNC(=O)Cn1nc(C)n2c(cc3occc32)c1=O,7.9% (inactive)
7,Cc1cccc2cc(CN(Cc3cccs3)C(=O)Nc3ccc(Cl)cc3)c(=O)[nH]c12,6.58% (inactive)
8,COc1cccc(/C=N/Nc2ncc(C(F)(F)F)cc2Cl)c1O,4.36% (inactive)
9,CC(=O)Nc1ccc(S(=O)(=O)Nc2nc(-c3ccc(C(C)(C)C)cc3)cs2)cc1,4.4% (inactive)
10,CC(C)(C)C1=NN(CC(=O)NCCc2ccco2)C(=O)c2cc3ccccc3n2C1,11.5% (inactive)
11,O=C(CSc1nnc(-c2ccccc2)o1)N1CCOCC1,8.71% (inactive)
12,COc1ccc(N(CC(=O)N2CCN(c3ccc(F)cc3)CC2)S(C)(=O)=O)cc1,6.08% (inactive)
13,O=S(=O)(O)c1ccc(O)c2ncccc12.O=S(=O)(O)c1ccc(O)c2ncccc12.[Zn],45.1% (active)
14,Cc1ccc(CN(Cc2cc3c(C)cc(C)cc3[nH]c2=O)C(=O)NC2CCCCC2)cc1,8.55% (inactive)
15,O=C(CN1CCC(n2nnc3cc(F)ccc32)CC1)Nc1cccc(F)c1,10.2% (inactive)
16,c1ccc2c(c1)OCC(CNc1ncnc3nc[nH]c13)O2 (stereo unspecified),10.3% (inactive)
17,O=C(Nn1c(-c2ccccc2)nc2ccccc2c1=O)c1ccc([N+](=O)[O-])cc1,6.91% (inactive)
18,C=C(C)Cn1c(N2CCC(C)CC2)nc2c1c(=O)[nH]c(=O)n2C,10.2% (inactive)
19,O=C(NCc1ccccc1)C(=O)c1c[nH]c2ccccc12,12.1% (inactive)
20,CCc1ccc2nc3sc(C(=O)OC)c(N)c3cc2c1,11.6% (inactive)
21,N#CSc1ccc(N2CCCCC2)cc1,6.1% (inactive)
22,Cn1c(=O)c2cc(S(=O)(=O)NC3(c4ccccc4F)CC3)ccc2n(C)c1=O,10.9% (inactive)
